In PubChem BioAssay (EPA / NIEHS):
Where “and” joins values, the source holds several entries; their conditions need not be identical. Equal values may be shown once. Calls of active or inactive are those of the source. The calls were made as follows: active = hit-call score of the fitted dose curve at least 0.9, where 1 is the maximum; inactive = score below 0.9.

Read-out: Monocyte Chemoattractant Protein-1 (MCP1), CCL2 (gene 6347)
Test: BSK_3C_MCP1: BioMAP Diversity Plus: 3C Assay for Monocyte Chemoattractant Protein-1 (MCP1) Biomarker Activity (AID 2283017)
Details: primary human endothelial cells (HUVEC); actives raise or lower the signal
Experimental: BSK_3C is a cell-based, multiplexed-readout assay that uses umbilical vein endothelium, a human vascular primary cell, with measurements taken at 24 hours after chemical dosing in a 96-well plate.BSK_3C_MCP1 is an assay component measured in the BSK_3C assay. It measures MCP-1 antibody related to regulation of gene expression using ELISA technology.Data from the assay component BSK_3C_MCP1 was analyzed into 1 assay endpoint. This assay endpoint, BSK_3C_MCP1, was analyzed with bidirectional fitting relative to DMSO as the negative control and baseline of activity. Using a type of binding reporter, gain or loss-of-signal activity can be used to understand changes in the signaling as they relate to the gene CCL2. Furthermore, this assay endpoint can be referred to as a primary readout, because this assay has produced multiple assay endpoints where this one serves a signaling function. To generalize the intended target to other relatable targets, this assay endpoint is annotated to the cytokine intended target family, where the subfamily is chemotactic factor.
The levels of cell surface (or secreted, indicated by the prefix "s") biomarker endpoints were measured by ELISA. Overt cytotoxicity to cells in confluent adherent cultures (all systems other than the BT system) was assessed by measuring total protein levels using sulforhodamine B (SRB) staining in parallel cultures at the time of biomarker measurements, indicated as SRB endpoints. For proliferation assays for adherent cell types, individual cell types are cultured at sub-confluence and relative cell numbers quantified by SRB staining at time points optimized for each system (48 h: 3C and CASM3C systems; 72 h: BT and HDF3CGF systems; 96 h: SAg system). SRB was performed by staining cells with 0.1% SRB after fixation with 10% TCA and reading wells at 560 nm.Viability and proliferation of PBMC (T cells) was quantified by Alamar Blue reduction for the SAg and BT systems. For PBMC viability (referred to as PBMC Cytotoxicity within the assay endpoint names), cells were plated (75,000/well in a 96-well plate) and then chemical samples added for 1 h before addition of activators, SEB and TSST-1 (20 ng/mL final concentration each). Cells were incubated for 90 h. Then, Alamar Blue (20 uL/well) (Invitrogen, Cat DAL1100) was added for 6 h, and the plates were read with a fluorescence microplate reader at 546/580 nm (excitation/emission). For PBMC proliferation, cells were plated and activated as above but incubated for only 16 h prior to addition of Alamar Blue. Plates were read after 6 h.

outcome, inactive:
CC(C)C1OCCN1CCOC(=O)NCCCCCCNC(=O)OCCN1CCOC1C(C)C (configuration not stated)
COc1ccccc1Oc1c(NS(=O)(=O)c2ccc(C(C)(C)C)cc2)nc(-c2ncccn2)nc1OCCO
COc1ccc(C(=O)c2ccccc2O)c(O)c1
CCC[Si](OC(C)=O)(OC(C)=O)OC(C)=O
CCC(C)=NO
C1CN(CCOCCN2CCOCC2)CCO1
CC[N+](CC)(CC(=O)Nc1c(C)cccc1C)Cc1ccccc1 (tested in a mixture with another compound)
Cc1c(C(N)=O)cc([N+](=O)[O-])cc1[N+](=O)[O-]
O=C(C(=O)c1ccccc1)c1ccccc1
Cc1cccnc1
CCCCCCC(O)CCCCCCCCCCC(=O)OC (configuration not stated)
CN(C)Cc1cc(C(C)(C)C)c(O)c(C(C)(C)C)c1
Sc1nc2ccccc2s1
COc1cc(CNC(=O)CCCC/C=C/C(C)C)ccc1O
CN(C)CCC(c1ccc(Cl)cc1)c1ccccn1 (configuration not stated)
COC(=O)/C=C\C(=O)OC
Cc1cc(-n2nc3ccc(Cl)cc3n2)c(O)c(C(C)(C)C)c1
CCCCCCCCCC/C=C/C1CC(=O)OC1=O (configuration not stated)
Oc1cccc2ccccc12
CC[N+](CC)(CC(=O)Nc1c(C)cccc1C)Cc1ccccc1

AC50, active:
CCCCCCCCCCCCCCCCCC[N+](C)(C)C 1.68 µM
OC(C(F)(F)F)(C(F)(F)F)C(O)(C(F)(F)F)C(F)(F)F 49.9 µM and 50.5 µM
CCCCCCCCCCC1CO1 (configuration not stated) 31 µM
O=[N+]([O-])c1cc(S(=O)(=O)Nc2ccccc2)ccc1Nc1ccccc1 32.3 µM and 30 µM
CC(C)CC(=O)CC(C)CC(C)C (configuration not stated) 31.2 µM
CN(C)c1ccc(C(c2ccccc2)c2ccc(N(C)C)cc2)cc1 11.9 µM
CCCCC(CC)COC(=O)C=Cc1ccc(OC)cc1 (configuration not stated) 33 µM
